Results as given in PubChem BioAssay (EPA / NIEHS).
Records with an inconclusive call do not appear. The source made the active and inactive calls. How the source made its calls: active means hit-call score of the fitted dose curve at least 0.9, where 1 is the maximum; inconclusive means response in the unintended direction; inactive means score below 0.9.

Legend:
[1] = biological target: human CYP2C9, CYP2C9 (gene 1559) (UniProt P11712); assay: NVS_ADME_hCYP2C9: NovaScreen (NVS) CYP450-related Enzyme Activity (ADME) Assay for human CYP2C9 (AID 2283108)
Method in brief: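 Recombinant human CYP2C9 expressed in SF9 cells, fluorogenic substrate, fluorescence read 0.75 h after dosing. Chemicals first run in duplicate at 10 uM, with actives followed in concentration series; loss of signal versus acetonitrile baseline.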

[2] = biological target: Cytochrome P450 3A4 (Homo sapiens) (UniProt P08684); assay: NVS_ADME_hCYP3A4: NovaScreen (NVS) CYP450-related Enzyme Activity (ADME) Assay for human CYP3A4 (AID 2283110)
Method in brief: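 Recombinant CYP3A4 from insect cells, fluorescence enzyme read-out, 0.33 h after chemical addition. Acetonitrile = negative control/baseline. Primary HTS: 10 uM in duplicate; actives re-tested in concentration series.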

[3] = biological target: Cytochrome P450 2C19 (Homo sapiens) (UniProt P33261); assay: NVS_ADME_hCYP2C19: NovaScreen (NVS) CYP450-related Enzyme Activity (ADME) Assay for human CYP2C19 (AID 2283113);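 on AC50: potency for inhibition seen as loss of fluorescent signal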
Method in brief: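 Compounds first screened in duplicate at 10 uM, then confirmed in concentration series. Insect-cell-expressed human CYP2C19 turned over a fluorogenic substrate, and fluorescence was read after 1 h. Inhibition taken as signal loss relative to acetonitrile.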

[4] = biological target: human Caspase 4 (CASP4), CASP4 (gene 837) (UniProt P49662); assay: NVS_ENZ_hCASP4: NovaScreen (NVS) Enzymatic Assay for human Caspase 4 (CASP4) (AID 2283143)
Method in brief: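 Compounds were first tested in duplicate at 25 uM, and hits were titrated singly to a 50 uM maximum. Recombinant protease from E. coli was read by fluorescence 2 h post-dose, and activity loss was fitted against the DMSO baseline.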

[5] = biological target: human Acid Phosphatase 1 (ACP1), ACP1 (gene 52) (UniProt P24666); assay: NVS_ENZ_hACP1: NovaScreen (NVS) Enzymatic Assay for human Acid Phosphatase 1 (ACP1) (AID 2283136)
Procedure: NVS_ENZ_hACP1 is a biochemical, single-readout assay that uses extracted gene-proteins from SF9 in a cell-free assay. Measurements were taken 1.5 hours after chemical dosing in a 384-well plate.NVS_ENZ_hACP1 is one of one assay component(s) measured or calculated from the NVS_ENZ_hACP1 assay. It is designed to make measurements of enzyme activity, a form of enzyme reporter, as detected with fluorescence intensity signals by Fluorescence and electrophoretic mobility shift technology.Data from the assay component NVS_ENZ_hACP1 was analyzed into 1 assay endpoint. This assay endpoint, NVS_ENZ_hACP1, was analyzed in the positive analysis fitting direction relative to DMSO as the negative control and baseline of activity. Using a type of enzyme reporter, loss-of-signal activity can be used to understand changes in the enzymatic activity as they relate to the gene ACP1. Furthermore, this assay endpoint can be referred to as a primary readout, because this assay has produced multiple assay endpoints where this one serves a enzymatic activity function. To generalize the intended target to other relatable targets, this assay endpoint is annotated to the phosphatase intended target family, where the subfamily is acid phosphatase.
Binding assays used specific radioligands (tritiated, iodinated) with non-radioactive competitive displacement ligands in agonist or antagonist protocols (as indicated) and various reference compounds and inhibitors to titrate specific binding to receptors and transporters. Most enzyme assays (CYPs, kinases, phosphatases, proteases, HDACs) used recombinant protein and specific substrates (fluorescence mostly, some colorimetric and radioactive) and inhibitors, followed by a biochemical separation of substrate and product. All assays for the biochemical HTS were initially run in duplicate at a single concentration (10 uM for CYP450 assays and 25 uM for all others). […] Each assay was run with positive and negative controls, and concurrent controls on every plate. The follow-up (secondary) screen tested active chemical-pairs in concentration series, as well as a few additional assays not tested in the primary screen, some selected negative inactives, and several cases re-run in the concentration series for confirmatory purposes.

[6] = biological target: human AKT serine/threonine Kinase 1 (AKT1), AKT1 (gene 207) (UniProt P31749); assay: NVS_ENZ_hAKT1: NovaScreen (NVS) Enzymatic Assay for human AKT serine/threonine Kinase 1 (AKT1) (AID 2283138)
Method in brief: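 Compounds were first tested in duplicate at 25 uM, and those passing a threshold such as 30% inhibition were run in concentration-response to a maximum of 50 uM. Enzyme activity was measured after 1 h by fluorescence following substrate/product mobility-shift separation.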

[7] = biological target: human Caspase 5 (CASP5), CASP5 (gene 838) (UniProt P51878); assay: NVS_ENZ_hCASP5: NovaScreen (NVS) Enzymatic Assay for human Caspase 5 (CASP5) (AID 2283137)
Method in brief: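 Chemicals were first tested in duplicate at 25 uM against recombinant caspase 5 from E. coli. Activity was read by fluorescence intensity 2 hours after dosing. Those passing a preset inhibition threshold were retested in singleton concentration-response up to 50 uM.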

[8] = biological target: human Beta-secretase (BACE), BACE1 (gene 23621) (UniProt P56817); assay: NVS_ENZ_hBACE: NovaScreen (NVS) Enzymatic Assay for human Beta-secretase (BACE) (AID 2283140);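 further: hits are inhibitors that reduce fluorescent substrate signal versus DMSO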
Method in brief: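 Fluorescence intensity read-out of protease activity defines this endpoint; signal loss relative to DMSO baseline marks inhibition. Recombinant enzyme from SF9 cells, cell-free format, 1 h exposure. Single-concentration duplicate screen (25 uM) precedes concentration-series follow-up.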

Sequence of human CYP2C9, CYP2C9 (gene 1559) (P11712 whole entry, looked up): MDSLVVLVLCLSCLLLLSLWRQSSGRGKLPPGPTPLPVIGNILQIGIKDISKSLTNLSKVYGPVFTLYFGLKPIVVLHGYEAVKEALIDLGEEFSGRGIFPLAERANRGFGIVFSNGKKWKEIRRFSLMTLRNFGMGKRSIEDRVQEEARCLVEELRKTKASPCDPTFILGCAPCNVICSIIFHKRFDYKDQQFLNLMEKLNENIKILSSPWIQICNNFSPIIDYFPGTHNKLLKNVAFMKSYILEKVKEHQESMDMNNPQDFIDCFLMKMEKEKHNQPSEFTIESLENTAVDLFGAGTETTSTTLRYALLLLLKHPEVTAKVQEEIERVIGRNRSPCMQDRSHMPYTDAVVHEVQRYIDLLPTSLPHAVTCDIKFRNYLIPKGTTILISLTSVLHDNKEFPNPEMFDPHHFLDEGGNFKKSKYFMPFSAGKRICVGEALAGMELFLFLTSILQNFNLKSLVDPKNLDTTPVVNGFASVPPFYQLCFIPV
Sequence of human Caspase 4 (CASP4), CASP4 (gene 837) (P49662 whole entry, looked up): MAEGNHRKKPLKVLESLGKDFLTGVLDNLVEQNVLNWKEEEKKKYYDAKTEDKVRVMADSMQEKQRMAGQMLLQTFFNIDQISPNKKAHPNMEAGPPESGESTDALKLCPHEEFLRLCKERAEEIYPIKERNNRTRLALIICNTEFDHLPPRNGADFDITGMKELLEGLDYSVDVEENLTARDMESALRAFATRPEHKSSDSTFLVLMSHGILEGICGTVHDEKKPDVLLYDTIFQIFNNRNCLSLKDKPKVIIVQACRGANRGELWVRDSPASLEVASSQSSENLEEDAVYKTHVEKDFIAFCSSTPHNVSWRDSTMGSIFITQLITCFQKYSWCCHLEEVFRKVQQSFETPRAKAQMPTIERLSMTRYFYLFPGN
Sequence of human Beta-secretase (BACE), BACE1 (gene 23621) (P56817 whole entry, looked up): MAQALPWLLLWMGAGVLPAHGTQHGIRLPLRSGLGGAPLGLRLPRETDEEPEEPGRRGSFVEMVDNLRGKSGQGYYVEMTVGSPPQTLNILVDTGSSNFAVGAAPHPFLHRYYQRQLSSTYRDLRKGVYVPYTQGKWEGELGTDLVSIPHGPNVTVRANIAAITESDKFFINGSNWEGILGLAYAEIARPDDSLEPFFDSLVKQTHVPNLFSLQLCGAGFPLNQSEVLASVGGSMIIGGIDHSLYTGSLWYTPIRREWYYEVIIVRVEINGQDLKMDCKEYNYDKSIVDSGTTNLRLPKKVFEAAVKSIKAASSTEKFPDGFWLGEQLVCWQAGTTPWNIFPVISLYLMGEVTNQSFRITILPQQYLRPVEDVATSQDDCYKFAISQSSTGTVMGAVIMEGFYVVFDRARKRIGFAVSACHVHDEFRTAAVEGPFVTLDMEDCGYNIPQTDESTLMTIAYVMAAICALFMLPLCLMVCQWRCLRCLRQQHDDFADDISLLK
Sequence of human Caspase 5 (CASP5), CASP5 (gene 838) (P51878 whole entry, looked up): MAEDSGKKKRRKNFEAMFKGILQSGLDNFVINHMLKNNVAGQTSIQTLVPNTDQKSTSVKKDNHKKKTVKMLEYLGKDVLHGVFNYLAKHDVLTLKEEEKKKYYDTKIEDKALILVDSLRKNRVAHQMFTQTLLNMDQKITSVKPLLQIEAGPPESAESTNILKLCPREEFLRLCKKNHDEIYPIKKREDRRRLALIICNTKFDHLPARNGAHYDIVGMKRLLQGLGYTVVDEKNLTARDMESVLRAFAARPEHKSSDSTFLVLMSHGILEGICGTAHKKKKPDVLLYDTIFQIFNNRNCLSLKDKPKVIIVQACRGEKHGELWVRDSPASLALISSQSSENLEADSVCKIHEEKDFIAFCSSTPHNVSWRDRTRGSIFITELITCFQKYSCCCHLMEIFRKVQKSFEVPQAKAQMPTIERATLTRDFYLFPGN
Sequence of human Acid Phosphatase 1 (ACP1), ACP1 (gene 52) (P24666 whole entry, looked up): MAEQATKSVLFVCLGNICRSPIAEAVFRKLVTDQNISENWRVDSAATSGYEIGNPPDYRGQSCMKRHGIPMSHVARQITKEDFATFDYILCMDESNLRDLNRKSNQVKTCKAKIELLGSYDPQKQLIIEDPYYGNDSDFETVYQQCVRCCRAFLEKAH
Sequence of Cytochrome P450 3A4 (Homo sapiens) (P08684 whole entry, looked up): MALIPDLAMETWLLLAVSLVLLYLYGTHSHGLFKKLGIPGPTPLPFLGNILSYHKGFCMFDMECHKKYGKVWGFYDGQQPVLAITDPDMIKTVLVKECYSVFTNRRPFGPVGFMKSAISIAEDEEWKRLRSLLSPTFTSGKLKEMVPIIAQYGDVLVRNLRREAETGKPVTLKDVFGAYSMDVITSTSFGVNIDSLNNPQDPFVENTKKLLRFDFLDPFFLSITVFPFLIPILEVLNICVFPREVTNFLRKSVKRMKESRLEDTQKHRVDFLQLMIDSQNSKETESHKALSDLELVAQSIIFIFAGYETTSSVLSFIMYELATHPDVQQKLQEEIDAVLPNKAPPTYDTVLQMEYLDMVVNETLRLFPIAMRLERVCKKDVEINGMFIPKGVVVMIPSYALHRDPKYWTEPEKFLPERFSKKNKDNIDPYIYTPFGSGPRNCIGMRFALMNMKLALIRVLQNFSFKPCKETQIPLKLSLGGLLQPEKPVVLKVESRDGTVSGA
Sequence of human AKT serine/threonine Kinase 1 (AKT1), AKT1 (gene 207) (P31749 whole entry, looked up): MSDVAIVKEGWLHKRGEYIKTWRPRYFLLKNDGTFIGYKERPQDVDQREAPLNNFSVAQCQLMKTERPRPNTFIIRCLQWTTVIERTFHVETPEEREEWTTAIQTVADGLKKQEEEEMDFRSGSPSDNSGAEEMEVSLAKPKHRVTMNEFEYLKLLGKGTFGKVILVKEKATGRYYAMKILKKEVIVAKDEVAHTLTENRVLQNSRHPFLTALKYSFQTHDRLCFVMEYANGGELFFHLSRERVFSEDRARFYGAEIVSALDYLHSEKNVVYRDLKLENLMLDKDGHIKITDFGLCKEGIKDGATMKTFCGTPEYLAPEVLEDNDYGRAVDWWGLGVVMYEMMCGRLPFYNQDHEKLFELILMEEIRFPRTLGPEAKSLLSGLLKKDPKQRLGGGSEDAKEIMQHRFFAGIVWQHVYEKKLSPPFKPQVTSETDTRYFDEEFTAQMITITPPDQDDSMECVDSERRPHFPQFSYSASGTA

For `CNS(=O)(=O)c1cc(C(=O)N2CCC(CCN3C4CCC3CC(n3c(C)nc5ccccc53)C4)(c3cccc(F)c3)CC2)c(Cl)cc1F` (centres undefined), the AC50 [1] was 6.52 µM (active), the AC50 [2] was 4.08 µM (active) and the AC50 [3] was 6.01 µM (active). For the same compound, the outcome [4] was “inactive”.
In the case of `CC(C)(O)c1coc(S(=O)(=O)NC(=O)Nc2c3c(cc4c2CCC4)CCC3)c1`, the AC50 [1] is reported as 13.4 µM (active) and the AC50 [3] is reported as 10 µM (active).
With `COc1ccc(/C=C/S(=O)(=O)NC(=O)c2ccc(C)cc2Cl)cc1` the AC50 [1] was 12.7 µM (active).
With `CC(C)c1cccc(C(C)C)c1N1C(=O)c2ccc(O)cc2C1=O` the AC50 [1] was 4.78 µM (active), the AC50 [2] was 13.6 µM (active) and the AC50 [3] was 5.11 µM (active). For the same compound, the outcome [5] was “inactive” and the outcome [6] was “inactive”.
With `O=P(OC(CCl)CCl)(OC(CCl)CCl)OC(CCl)CCl` the outcome [1] was “inactive”, the AC50 [2] was 6.65 µM (active) and the AC50 [3] was 6.38 µM (active). The outcome [5] was “inactive”, the outcome [7] was “inactive” and the AC50 [8] was 8.73 µM (active).
For `CCCCCCc1ccc(O)cc1O`, the AC50 [1] was 10 µM (active), the AC50 [3] was 4.91 µM (active) and the outcome [8] was “inactive”.
`Cc1ccc(N)cc1O` was tested, and the AC50 [1] was 5.95 µM (active), the AC50 [3] was 7.57 µM (active) and the outcome [5] was “inactive”. The outcome [6] was “inactive”.
With `Cc1[nH]cnc1C[C@H]1CCc2c(C)c3ccccc3n2C1=O` the AC50 [1] was 1.77 µM (active) and the AC50 [3] was 0.636 µM (active).
With `O=C(OC[C@H]1O[C@@H](OC(=O)c2cc(O)c(O)c(OC(=O)c3cc(O)c(O)c(O)c3)c2)[C@H](OC(=O)c2cc(O)c(O)c(OC(=O)c3cc(O)c(O)c(O)c3)c2)[C@@H](OC(=O)c2cc(O)c(O)c(OC(=O)c3cc(O)c(O)c(O)c3)c2)[C@@H]1OC(=O)c1cc(O)c(O)c(OC(=O)c2cc(O)c(O)c(O)c2)c1)c1cc(O)c(O)c(OC(=O)c2cc(O)c(O)c(O)c2)c1` the AC50 [1] was 3.05 µM (active), the AC50 [3] was 2.34 µM (active) and the AC50 [7] was 0.136 µM (active). The AC50 [8] was 3.11 µM (active).
In the case of `Nc1ccc(Nc2ccccc2)cc1`, the AC50 [1] is reported as 16.1 µM (active), the AC50 [2] is reported as 7.5 µM (active) and the AC50 [3] is reported as 6.51 µM (active). The outcome [7] was “inactive” and the outcome [4] was “inactive”.
`CC(=O)OCCC(C)C` was tested, and the AC50 [1] was 8.59 µM (active) and the outcome [2] was “inactive”.
In the case of `Oc1ccc2c(c1)-c1ccccc1C2`, the AC50 [1] is reported as 3.72 µM (active), the outcome [2] is reported as “inactive” and the AC50 [3] is reported as 5.99 µM (active). For the same compound, the AC50 [7] was 36.1 µM (active).
`CCOC(=O)c1ccc(C2CCC(NC[C@H](O)COc3ccc(O)c(NS(C)(=O)=O)c3)CC2)cc1` (some centres undefined) was tested, and the AC50 [1] was 2.14 µM (active), the outcome [2] was “inactive” and the AC50 [3] was 1.74 µM (active).
`CCN(C(=O)c1cc(C)cc(OC[C@H](C)Nc2ccncc2)c1)C(C)C` was tested, and the AC50 [1] was 4.5 µM (active) and the AC50 [2] was 2.87 µM (active).
In the case of `CC(C)=CCCC(C)CCO` (centres undefined), the outcome [3] is reported as “inactive”.
In the case of `O=C(NS(=O)(=O)/C=C/c1ccccc1)c1ccc(F)cc1Cl`, the AC50 [1] is reported as 6.85 µM (active).
`Cn1c(=O)cc(Oc2ccc(F)cc2F)c2cnc(NCC(C)(C)O)nc21` was tested, and the outcome [2] was “inactive”.
`CCOC(=O)COc1ccc2c(c1)CC(NCC(O)c1cccc(Cl)c1)CC2` (centres undefined) was tested, and the outcome [2] was “inactive” and the AC50 [3] was 5.22 µM (active).
With `CCc1cc(SCc2sc(-c3ccc(C(F)(F)F)cc3)nc2CN2CCN(c3ccc(OC)cc3)CC2)ccc1OCC(=O)O` the outcome [1] was “inactive”, the outcome [2] was “inactive” and the AC50 [7] was 2.35 µM (active). For the same compound, the outcome [4] was “inactive”.
For `O=C(O)c1cccc(N(Cc2cccnc2)c2ccc(OC(F)F)c(OC(F)F)c2)c1`, the AC50 [1] was 6.14 µM (active), the AC50 [2] was 6.01 µM (active) and the AC50 [3] was 4.98 µM (active).
With `Nc1nc2ncc(CNc3ccc(C(=O)N[C@@H](CCC(=O)O)C(=O)O)cc3)nc2c(=O)[nH]1` the outcome [5] was “inactive”.
For `O=C(O)c1cc(N=Nc2ccc(S(=O)(=O)Nc3ccccn3)cc2)ccc1O`, the outcome [5] was “inactive”.
For `CCOc1cccc(-n2cc(C(=O)N3CCN(c4cc(C(=O)O)c5ccccc5c4)CC3)nc2-c2ccc(C)cc2)c1`, the AC50 [7] was 18.3 µM (active) and the outcome [4] was “inactive”.
In the case of `CN(C)c1ccc(N=NS(=O)(=O)O)cc1`, the outcome [4] is reported as “inactive”.
